The text below walks through data of PubChem BioAssay (EPA / NIEHS).

Read-out in assay [1]: Monokine induced gamma interferon (MIG), CXCL9 (gene 4283)
The experiment in a line: BSK_SAg_MIG: BioMAP Diversity Plus: SAg Assay for Monokine induced gamma interferon (MIG) Biomarker Activity (AID 2283092). The following applies: primary human HUVEC with PBMC; actives raise or lower the signal. The procedure, abridged: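 ELISA readout of MIG/CXCL9; primary human umbilical vein endothelial cells co-cultured with peripheral blood mononuclear cells; 24 h post-dose; gain/loss fit vs DMSO baseline.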

A short description of assay [2]: BSK_SAg_PBMCCytotoxicity: PBMC Cytotoxicity Assessment in the BioMAP Diversity Plus: SAg Assay (AID 2283093).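 For AC50: PBMC superantigen activated with SEB plus TSST-1 one hour after compound addition.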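 Note: fitted both ways against DMSO so a hit may be loss or gain of signal.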 The following applies: primary human HUVEC with PBMC. The method in brief: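 PBMC viability by Alamar Blue reduction, fluorescence read at 546/580 nm after 6 h dye exposure. Cells were dosed 1 h before SEB plus TSST-1 activation (20 ng/mL final each), then held 90 h; endothelial/PBMC human co-culture.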

Read-out in assay [3]: Interleukin-8 (IL8), CXCL8 (gene 3576)
Put plainly: BSK_SAg_IL8: BioMAP Diversity Plus: SAg Assay for Interleukin-8 (IL8) Biomarker Activity (AID 2283094). The following applies: primary human HUVEC with PBMC; actives raise or lower the signal. The procedure, abridged:
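Chemicals were dosed onto a human endothelial–PBMC co-culture, and IL-8 was quantified by ELISA after 24 h. Both increases and decreases were fitted relative to DMSO.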

The nature of assay [4]: BSK_SAg_Proliferation: Cell Proliferation Assessment in the BioMAP Diversity Plus: SAg Assay (AID 2283095).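 Note: relative cell number as total protein by SRB absorbance in sub-confluent culture.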 As to conditions: primary human HUVEC with PBMC. The method in brief:
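Absorbance of sulforhodamine B at 560 nm reports total protein in a human vascular endothelial/PBMC co-culture after 96 h chemical exposure. Gain or loss of signal is fitted in both directions against DMSO.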

The nature of assay [5]: BSK_SAg_SRB: Viability Assessment in the BioMAP Diversity Plus: SAg Assay (AID 2283096).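 Note: cells read one day after compound addition; hits may be either gain or loss of signal compared with DMSO.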 As to conditions: primary human HUVEC with PBMC. The method in brief: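 Compounds were added to a human vascular co-culture of umbilical vein endothelium and PBMC. After 24 h, parallel cultures were fixed with 10% TCA, stained with 0.1% sulforhodamine B and read at 560 nm. Gain or loss of signal was fitted relative to DMSO.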

Assay [6] concerns the target human CYP19A1, CYP19A1 (gene 1588) (UniProt P11511). The experiment in a line: NVS_ADME_hCYP19A1: NovaScreen (NVS) CYP450-related Enzyme Activity (ADME) Assay for human CYP19A1 (AID 2283098; active = hit-call score of the fitted dose curve at least 0.9, where 1 is the maximum;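 for AC50: potency for inhibitors seen as loss of fluorescent enzyme signal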). The method in brief:
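Fluorescence intensity read-out; activity taken as signal loss relative to acetonitrile vehicle. Extracted enzyme, specific substrate, no cells, 0.5 h exposure. Duplicate single-point screen at 10 uM, then concentration–response follow-up for actives.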

For assay [7], the target named is human CYP2B6, CYP2B6 (gene 1555) (UniProt P20813). The experiment in a line: NVS_ADME_hCYP2B6: NovaScreen (NVS) CYP450-related Enzyme Activity (ADME) Assay for human CYP2B6 (AID 2283101; active = hit-call score of the fitted dose curve at least 0.9, where 1 is the maximum). The method in brief:
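Fluorescence-based enzyme activity of recombinant human CYP2B6, measured 1 h post-dose against acetonitrile vehicle baseline. Screened at a single concentration of 10 uM in duplicate before concentration-response follow-up.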

For assay [8], the target named is human CYP1A2, CYP1A2 (gene 1544) (UniProt P05177). The experiment in a line: NVS_ADME_hCYP1A2: NovaScreen (NVS) CYP450-related Enzyme Activity (ADME) Assay for human CYP1A2 (AID 2283102; active = hit-call score of the fitted dose curve at least 0.9, where 1 is the maximum;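 note: potency for inhibition since loss of fluorescence marks reduced CYP1A2 activity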). The procedure, abridged:
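Inhibition scored as decrease in fluorescent product versus acetonitrile negative control. Enzyme: insect-cell recombinant human CYP1A2, substrate-specific, cell-free. Reading at 0.5 h; 10 uM duplicate initial screen with positive and negative controls on every plate.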

The target of assay [9] is human CYP2C9, CYP2C9 (gene 1559) (UniProt P11712). The experiment in a line: NVS_ADME_hCYP2C9: NovaScreen (NVS) CYP450-related Enzyme Activity (ADME) Assay for human CYP2C9 (AID 2283108; active = hit-call score of the fitted dose curve at least 0.9, where 1 is the maximum). The procedure, abridged: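 Recombinant human CYP2C9 expressed in SF9 cells, fluorogenic substrate, fluorescence read 0.75 h after dosing. Chemicals first run in duplicate at 10 uM, with actives followed in concentration series; loss of signal versus acetonitrile baseline.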
human CYP2C9, CYP2C9 (gene 1559), sequence (P11712 whole entry, looked up): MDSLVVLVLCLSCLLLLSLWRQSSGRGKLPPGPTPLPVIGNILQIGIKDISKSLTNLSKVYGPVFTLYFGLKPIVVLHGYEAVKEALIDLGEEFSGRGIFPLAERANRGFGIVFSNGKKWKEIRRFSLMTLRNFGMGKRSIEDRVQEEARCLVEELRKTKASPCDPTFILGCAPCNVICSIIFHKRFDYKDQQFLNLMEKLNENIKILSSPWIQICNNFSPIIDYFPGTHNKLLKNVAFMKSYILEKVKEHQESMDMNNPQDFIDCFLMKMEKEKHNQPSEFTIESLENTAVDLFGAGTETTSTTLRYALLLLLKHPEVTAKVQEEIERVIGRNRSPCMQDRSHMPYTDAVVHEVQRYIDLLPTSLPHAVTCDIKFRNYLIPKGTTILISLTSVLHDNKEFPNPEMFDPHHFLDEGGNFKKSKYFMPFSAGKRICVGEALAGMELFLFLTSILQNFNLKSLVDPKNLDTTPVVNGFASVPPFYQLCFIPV

Assay [10] concerns the target Cytochrome P450 2C19 (Homo sapiens) (UniProt P33261). Put plainly: NVS_ADME_hCYP2C19: NovaScreen (NVS) CYP450-related Enzyme Activity (ADME) Assay for human CYP2C19 (AID 2283113; active = hit-call score of the fitted dose curve at least 0.9, where 1 is the maximum;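 note: potency for inhibition seen as loss of fluorescent signal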). The method in brief: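 Biochemical CYP2C19 inhibition screen: insect-cell recombinant protein plus fluorescent substrate, 1 h, fluorescence intensity. Acetonitrile defined baseline activity. Single 10 uM concentration in duplicate, with concentration-response follow-up for actives.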

Assay [11] concerns the target human CYP1A1, CYP1A1 (gene 1543) (UniProt P04798). The experiment in a line: NVS_ADME_hCYP1A1: NovaScreen (NVS) CYP450-related Enzyme Activity (ADME) Assay for human CYP1A1 (AID 2283100; active = hit-call score of the fitted dose curve at least 0.9, where 1 is the maximum). The method in brief:
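Inhibition of recombinant CYP1A1 turnover was assessed fluorometrically in a biochemical format 1 h after compound exposure. Testing began at 10 uM in duplicate and progressed to concentration series reaching 20 uM, with on-plate positive and negative controls.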

For assay [12], the target named is Cytochrome P450 2C18 (Homo sapiens) (UniProt P33260). Put plainly: NVS_ADME_hCYP2C18: NovaScreen (NVS) CYP450-related Enzyme Activity (ADME) Assay for human CYP2C18 (AID 2283103). The procedure, abridged: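 Enzyme activity measured by fluorescence 0.5 h after compound addition, using recombinant CYP2C18 and a specific substrate. Actives from duplicate 10 uM screening were retested in concentration series (top 20 uM); acetonitrile served as negative baseline.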
Cytochrome P450 2C18 (Homo sapiens), sequence (P33260 whole entry, looked up): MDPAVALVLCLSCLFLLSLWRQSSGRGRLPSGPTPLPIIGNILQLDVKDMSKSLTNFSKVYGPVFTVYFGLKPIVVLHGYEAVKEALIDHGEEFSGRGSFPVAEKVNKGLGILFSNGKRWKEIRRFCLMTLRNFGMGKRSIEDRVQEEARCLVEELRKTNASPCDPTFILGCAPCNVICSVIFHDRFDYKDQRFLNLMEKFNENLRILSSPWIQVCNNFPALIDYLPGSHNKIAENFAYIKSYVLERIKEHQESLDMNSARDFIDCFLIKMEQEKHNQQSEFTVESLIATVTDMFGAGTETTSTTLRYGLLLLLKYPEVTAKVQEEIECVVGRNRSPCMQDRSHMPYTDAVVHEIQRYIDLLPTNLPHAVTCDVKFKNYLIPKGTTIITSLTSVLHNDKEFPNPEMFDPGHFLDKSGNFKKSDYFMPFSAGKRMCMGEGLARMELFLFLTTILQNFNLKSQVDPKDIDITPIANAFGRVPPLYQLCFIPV

For assay [13], the target named is human CYP2J2, CYP2J2 (gene 1573) (UniProt P51589). Put plainly: NVS_ADME_hCYP2J2: NovaScreen (NVS) CYP450-related Enzyme Activity (ADME) Assay for human CYP2J2 (AID 2283106; active = hit-call score of the fitted dose curve at least 0.9, where 1 is the maximum). The procedure, abridged:
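Chemicals were first tested at 10 uM in duplicate, and hits meeting criteria such as 30% inhibition were run in singleton concentration series with a 20 uM top concentration. Enzyme activity of recombinant CYP2J2 was measured by fluorescence after 1 h, relative to acetonitrile.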

Assay [14] has as its target human CYP2D6, CYP2D6 (gene 1565) (UniProt P10635). Put plainly: NVS_ADME_hCYP2D6: NovaScreen (NVS) CYP450-related Enzyme Activity (ADME) Assay for human CYP2D6 (AID 2283107; active = hit-call score of the fitted dose curve at least 0.9, where 1 is the maximum). The procedure, abridged:
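Biochemical fluorescence assay, insect-cell-derived enzyme. Read at 1 h; inhibition taken from loss of signal against acetonitrile. Screened at 10 uM in duplicate, with concentration series for actives.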

Assay [15] addresses rat CYP2A1, Cyp2a1 (gene 24894) (UniProt P11711). The experiment in a line: NVS_ADME_rCYP2A1: NovaScreen (NVS) CYP450-related Enzyme Activity (ADME) Assay for rat CYP2A1 (AID 2283114). The procedure, abridged: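 Cell-free fluorescence enzyme-activity read on recombinant rat CYP2A1, taken 0.75 h post-dosing. Compounds were screened in duplicate at 10 uM, then hits tested in concentration series (max 20 uM); inhibition scored relative to acetonitrile baseline.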

Assay [16] addresses rat CYP1A2, Cyp1a2 (gene 24297) (UniProt P04799). The experiment in a line: NVS_ADME_rCYP1A2: NovaScreen (NVS) CYP450-related Enzyme Activity (ADME) Assay for rat CYP1A2 (AID 2283115; active = hit-call score of the fitted dose curve at least 0.9, where 1 is the maximum). The procedure, abridged: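 Primary testing ran in duplicate at 10 uM, with actives re-tested across concentration series. Fluorescence intensity from substrate turnover by recombinant protein, measured 1 hour post-dosing, with signal loss scored against acetonitrile vehicle.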

The target of assay [17] is human CYP4F12, CYP4F12 (gene 66002) (UniProt Q9HCS2). Put plainly: NVS_ADME_hCYP4F12: NovaScreen (NVS) CYP450-related Enzyme Activity (ADME) Assay for human CYP4F12 (AID 2283111; active = hit-call score of the fitted dose curve at least 0.9, where 1 is the maximum). The procedure, abridged:
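Recombinant enzyme with a fluorescent substrate, signal read at 0.5 h post-dose; activity loss analysed relative to acetonitrile. Compounds first run in duplicate at 10 uM, with follow-up concentration-response testing of actives.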

Records with an inconclusive call do not appear. Active and inactive are the calls of the source. Rule for the calls, unless noted: active = hit-call score of the fitted dose curve at least 0.9, where 1 is the maximum; inactive = score below 0.9.

human CYP2B6, CYP2B6 (gene 1555), sequence (P20813 whole entry, looked up): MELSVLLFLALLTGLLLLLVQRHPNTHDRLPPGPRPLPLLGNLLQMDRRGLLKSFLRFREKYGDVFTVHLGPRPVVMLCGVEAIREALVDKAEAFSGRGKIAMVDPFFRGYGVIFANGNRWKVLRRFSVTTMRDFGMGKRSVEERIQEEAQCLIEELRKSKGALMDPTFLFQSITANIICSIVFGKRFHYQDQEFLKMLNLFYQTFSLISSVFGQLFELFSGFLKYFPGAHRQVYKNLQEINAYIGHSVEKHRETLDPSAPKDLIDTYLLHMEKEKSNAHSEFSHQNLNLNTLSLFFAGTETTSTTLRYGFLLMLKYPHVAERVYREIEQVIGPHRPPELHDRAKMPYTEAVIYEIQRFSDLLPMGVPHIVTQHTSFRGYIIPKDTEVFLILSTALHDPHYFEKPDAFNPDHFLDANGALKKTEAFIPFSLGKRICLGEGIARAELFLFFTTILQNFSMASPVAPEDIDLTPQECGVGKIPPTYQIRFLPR
human CYP19A1, CYP19A1 (gene 1588), sequence (P11511 whole entry, looked up): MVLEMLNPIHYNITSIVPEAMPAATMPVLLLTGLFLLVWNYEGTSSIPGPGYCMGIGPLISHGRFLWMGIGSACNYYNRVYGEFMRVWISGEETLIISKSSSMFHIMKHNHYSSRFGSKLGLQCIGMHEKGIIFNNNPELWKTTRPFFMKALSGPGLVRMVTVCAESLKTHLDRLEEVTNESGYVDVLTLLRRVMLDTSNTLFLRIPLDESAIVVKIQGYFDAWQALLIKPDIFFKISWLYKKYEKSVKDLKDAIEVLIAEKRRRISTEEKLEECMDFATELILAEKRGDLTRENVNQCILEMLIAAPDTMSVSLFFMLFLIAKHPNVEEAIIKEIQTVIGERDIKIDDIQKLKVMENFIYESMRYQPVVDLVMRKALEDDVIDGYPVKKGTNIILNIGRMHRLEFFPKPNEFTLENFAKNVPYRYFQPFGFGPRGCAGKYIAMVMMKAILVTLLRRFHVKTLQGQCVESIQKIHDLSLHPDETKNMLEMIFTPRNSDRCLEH
rat CYP2A1, Cyp2a1 (gene 24894), sequence (P11711 whole entry, looked up): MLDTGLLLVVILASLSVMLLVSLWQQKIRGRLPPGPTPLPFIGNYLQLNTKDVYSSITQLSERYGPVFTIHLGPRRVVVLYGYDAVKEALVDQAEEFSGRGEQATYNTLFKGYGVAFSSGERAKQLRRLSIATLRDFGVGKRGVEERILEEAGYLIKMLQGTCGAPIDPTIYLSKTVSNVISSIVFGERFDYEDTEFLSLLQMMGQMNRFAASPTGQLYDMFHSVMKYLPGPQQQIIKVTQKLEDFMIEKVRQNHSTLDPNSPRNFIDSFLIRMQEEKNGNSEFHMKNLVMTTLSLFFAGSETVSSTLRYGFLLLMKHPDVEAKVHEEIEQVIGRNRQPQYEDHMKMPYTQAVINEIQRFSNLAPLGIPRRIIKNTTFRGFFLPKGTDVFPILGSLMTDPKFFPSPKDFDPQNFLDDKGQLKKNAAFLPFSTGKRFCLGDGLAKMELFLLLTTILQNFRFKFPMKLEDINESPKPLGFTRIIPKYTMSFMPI
human CYP1A2, CYP1A2 (gene 1544), sequence (P05177 whole entry, looked up): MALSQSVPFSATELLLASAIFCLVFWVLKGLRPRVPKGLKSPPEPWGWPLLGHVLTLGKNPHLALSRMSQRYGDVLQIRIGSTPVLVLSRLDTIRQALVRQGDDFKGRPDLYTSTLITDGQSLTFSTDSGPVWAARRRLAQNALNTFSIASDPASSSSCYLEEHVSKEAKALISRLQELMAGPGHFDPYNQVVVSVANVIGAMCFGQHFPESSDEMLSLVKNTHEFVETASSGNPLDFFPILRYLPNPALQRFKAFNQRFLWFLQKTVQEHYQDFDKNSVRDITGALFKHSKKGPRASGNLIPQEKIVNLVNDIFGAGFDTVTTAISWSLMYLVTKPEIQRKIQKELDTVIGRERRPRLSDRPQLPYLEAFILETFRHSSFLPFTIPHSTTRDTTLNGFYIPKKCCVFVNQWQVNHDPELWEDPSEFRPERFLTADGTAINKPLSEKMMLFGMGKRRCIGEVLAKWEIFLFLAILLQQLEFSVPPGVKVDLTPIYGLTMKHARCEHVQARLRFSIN
human CYP1A1, CYP1A1 (gene 1543), sequence (P04798 whole entry, looked up): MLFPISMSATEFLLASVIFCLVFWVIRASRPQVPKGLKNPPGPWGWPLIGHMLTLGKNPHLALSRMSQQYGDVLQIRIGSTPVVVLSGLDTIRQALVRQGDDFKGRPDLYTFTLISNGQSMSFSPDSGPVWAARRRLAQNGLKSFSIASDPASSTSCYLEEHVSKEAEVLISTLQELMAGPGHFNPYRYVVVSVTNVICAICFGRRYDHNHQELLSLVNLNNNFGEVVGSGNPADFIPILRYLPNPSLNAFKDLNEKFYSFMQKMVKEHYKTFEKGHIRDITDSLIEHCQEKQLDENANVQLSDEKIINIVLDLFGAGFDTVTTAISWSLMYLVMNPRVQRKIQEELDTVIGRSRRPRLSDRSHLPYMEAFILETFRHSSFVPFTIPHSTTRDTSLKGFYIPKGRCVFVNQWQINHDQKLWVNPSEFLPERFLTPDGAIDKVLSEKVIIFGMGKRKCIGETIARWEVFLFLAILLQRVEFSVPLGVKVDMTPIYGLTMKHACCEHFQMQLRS
human CYP2J2, CYP2J2 (gene 1573), sequence (P51589 whole entry, looked up): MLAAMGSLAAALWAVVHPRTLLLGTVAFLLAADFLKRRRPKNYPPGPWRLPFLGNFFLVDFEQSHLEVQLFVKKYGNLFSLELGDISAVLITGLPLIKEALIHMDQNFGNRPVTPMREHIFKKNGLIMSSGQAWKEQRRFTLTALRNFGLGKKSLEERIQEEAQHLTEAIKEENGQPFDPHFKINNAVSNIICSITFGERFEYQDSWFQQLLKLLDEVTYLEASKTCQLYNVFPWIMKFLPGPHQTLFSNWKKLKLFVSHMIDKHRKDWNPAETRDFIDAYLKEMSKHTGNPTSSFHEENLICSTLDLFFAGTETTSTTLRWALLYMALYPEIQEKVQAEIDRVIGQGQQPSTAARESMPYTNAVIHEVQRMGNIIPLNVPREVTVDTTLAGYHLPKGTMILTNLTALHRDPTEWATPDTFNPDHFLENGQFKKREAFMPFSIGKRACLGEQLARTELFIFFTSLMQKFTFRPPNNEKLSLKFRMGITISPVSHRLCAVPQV
rat CYP1A2, Cyp1a2 (gene 24297), sequence (P04799 whole entry, looked up): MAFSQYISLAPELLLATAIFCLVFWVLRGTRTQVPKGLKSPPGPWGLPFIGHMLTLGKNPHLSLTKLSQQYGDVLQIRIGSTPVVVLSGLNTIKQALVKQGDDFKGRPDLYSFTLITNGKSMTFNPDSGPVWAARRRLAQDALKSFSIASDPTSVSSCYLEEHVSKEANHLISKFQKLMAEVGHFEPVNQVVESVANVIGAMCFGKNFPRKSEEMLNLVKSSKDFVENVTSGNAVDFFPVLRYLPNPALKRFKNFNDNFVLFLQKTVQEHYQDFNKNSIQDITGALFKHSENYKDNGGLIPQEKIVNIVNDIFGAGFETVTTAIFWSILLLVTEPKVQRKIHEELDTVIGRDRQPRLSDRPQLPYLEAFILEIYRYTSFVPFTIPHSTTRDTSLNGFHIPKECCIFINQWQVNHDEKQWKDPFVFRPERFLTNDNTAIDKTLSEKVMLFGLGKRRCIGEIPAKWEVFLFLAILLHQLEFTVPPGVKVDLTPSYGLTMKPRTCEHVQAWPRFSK

One may read the AC50 as the midpoint of the concentration-response curve, whichever way the signal moves. Turning to `Cc1cc(C)nc(Nc2ccccc2)n1`, the result in assay [1], in assay [4] and in assay [5] was inactive. Further, the figures for the AC50 in assay [2] and in [3] were 7.57 µM (active) and 13.8 µM (active), respectively.
In the case of `CCOc1nc(F)cc2nc(S(=O)(=O)Nc3c(Cl)cccc3Cl)nn12`, the result in assay [1], in assay [2], in [3] and in assay [4] was inactive.
For the molecule `CCN(CC)c1nc(C)cc(OP(=S)(OC)OC)n1`, the outcome in [1], in assay [2], in [5] and in assay [6] was inactive. Also, the concentration at half-maximal activity (AC50) in [3] is 14.1 µM (active); in assay [4] it was 37 µM (active); in assay [7], 4.4 µM (active); in assay [8], 1.41 µM (active); in [9] it was 7.09 µM (active); in assay [10], 0.773 µM (active).
In the case of `Clc1cccc(C(Cl)(Cl)Cl)n1`, the outcome in assay [1], in assay [2], in assay [3], in assay [4] and in assay [5] was inactive.
For `Clc1nc(Cl)nc(Nc2ccccc2Cl)n1`, the result in [1], in assay [2], in assay [3], in assay [4] and in assay [5] was inactive.
Turning to `CCCCC(C#N)(Cn1cncn1)c1ccc(Cl)cc1` (centres undefined), the outcome in assay [1], in assay [2], in assay [3], in assay [4], in [5] and in [13] was inactive. Also, in assay [14], the call was inactive. Further, the AC50 in assay [6] was 0.789 µM (active); in assay [11], 10.4 µM (active); in assay [7] it was 6.49 µM (active); in assay [12], 2.25 µM (active); in assay [9], 8.72 µM (active); in assay [10] it was 0.634 µM (active). For the same molecule, the AC50 in assay [15] is 0.563 µM (active).
Take `CC1(C)CON(Cc2ccccc2Cl)C1=O`: the result in [1], in assay [2], in assay [3] and in [4] was inactive.
In the case of `O=c1n(Cl)c(=O)n(Cl)c(=O)n1Cl`, the outcome in [1], in [2], in [3] and in assay [4] was inactive.
As for `Nc1cnn(-c2ccccc2)c(=O)c1Cl`, the result in [1], in assay [2], in [3] and in [4] was inactive.
For the molecule `C=C(C)CN(CC)c1c([N+](=O)[O-])cc(C(F)(F)F)cc1[N+](=O)[O-]`, the result in [1] and in assay [3] was inactive. The results for the AC50 in assay [2] and in assay [4] were 30.8 µM (active) and 28.8 µM (active), respectively.
Turning to `COC(=O)NS(=O)(=O)c1ccc(N)cc1`, the outcome in [1], in assay [2], in [3] and in [4] was inactive.
`O=C(O)c1c(Cl)ccc2cc(Cl)cnc12`: the outcome in assay [1], in [2], in assay [3], in [4] and in assay [5] was inactive.
Take `CC(C)N1C(=O)c2ccccc2NS1(=O)=O`: the outcome in assay [1], in [2], in [3], in assay [4] and in assay [5] was inactive.
As for `CCN(CC)C(=O)C(C)Oc1cccc2ccccc12` (centres undefined), the outcome in [1], in assay [2], in [3], in assay [4], in assay [5] and in assay [6] was inactive. The AC50 was 5.79 µM (active) in assay [7], 10.8 µM (active) in assay [12], 4.54 µM (active) in assay [9] and 1.15 µM (active) in assay [10].
Turning to `COCc1cnc(C2=NC(C)(C(C)C)C(=O)N2)c(C(=O)O)c1` (centres undefined), the outcome in [1], in assay [2], in assay [3] and in assay [4] was inactive. The AC50 in assay [13] is 3.83 µM (active).
With `CCOP(=O)(OCC)Oc1nc(Cl)c(Cl)cc1Cl`, the result in assay [1], in [2], in [3] and in [16] was inactive. Besides, the concentration at half-maximal activity (AC50) was 17.1 µM (active) in [4]; 7.46 µM (active) in [11]; 8.04 µM (active) in assay [7]; 3.36 µM (active) in assay [8]; 6.11 µM (active) in [12]; 4.09 µM (active) in [10].
On to `CCCCC(O)(Cn1cncn1)c1ccc(Cl)cc1Cl` (centres undefined), for which the result in assay [1], in assay [2] and in assay [3] was inactive. The AC50 in [4] is 29.9 µM (active); in [7], 1.07 µM (active); in assay [12], 1.59 µM (active); in [9], 0.554 µM (active); in [17], 2.52 µM (active); in assay [10], 0.426 µM (active). Moreover, the AC50 in [15] is 1.3 µM (active).
As for `O=C(Nc1ccccc1-c1ccc(Cl)cc1)c1cccnc1Cl`, the result in [1], in assay [2], in assay [3] and in assay [4] was inactive. Further, in [10], the AC50 was 0.661 µM (active).
Regarding `COC(=O)N(C(=O)N1CO[C@@]2(C(=O)OC)Cc3cc(Cl)ccc3C2=N1)c1ccc(OC(F)(F)F)cc1`, the outcome in assay [1], in assay [2] and in assay [9] was inactive. The AC50 in assay [3] is 5.25 µM (active); in [4], 7.29 µM (active); in assay [10], 0.102 µM (active).
